Results published in PubChem BioAssay (NCATS).
Results filed as inconclusive are left out. Unmarked numbers belong to inactive results. Activity calls are given as the source filed them. Calls follow the shape of the dose curve; as a rule, active = well fitted inhibition curve with a large enough effect; inconclusive = small, poorly fitted or top-dose-only effect; inactive = no such curve, though single readings can be large or run the other way.
% is scaled to controls: 0 for no effect and ±100 for the full control effect.

Assay: Primary qHTS for small molecule stabilizers of the endoplasmic reticulum resident proteome: Secreted ER Calcium Modulated Protein (SERCaMP) assay (AID 1508630)
Conditions: SH-SY5Y GLuc-SERCaMP (Gaussia luciferase released on ER calcium loss) secretion, thapsigargin, luminescence; series mostly up to 38.4 µM; activity change, negative = inhibition: at the top concentration
Text: Assay Provider: Brandon K. Harvey Ph.D.
National Institute on Drug Abuse, National Institutes of Health, Baltimore, MD
Endoplasmic reticulum (ER) dysregulation is associated with human pathologies including neurodegenerative, cardiovascular, muscular, and diabetic conditions. Maintenance of ER calcium is critical for functions of the ER and its depletion can lead to loss of ER resident proteins, in a process termed exodosis. Therapeutic compounds capable of attenuating the redistribution of ER proteins under pathological conditions may slow or stop disease progression. To identify such compounds, we performed a quantitative high-throughput screen (qHTS) using the SERCaMP assay, which monitors secretion of ER resident proteins triggered by calcium depletion.
SERCaMP was initially developed as a reporter of ER calcium homeostasis using a Gaussia luciferase with a modified signal peptide and carboxy-terminus (GLuc-SERCaMP), modifications that confer secretion of the reporter in response to ER calcium depletion (Henderson et al., 2014). The assay was used to screen 9,501 compounds, including a collection of drugs approved by the FDA (US), EMA (EU), NHI (Japan), and HC (Canada) regulatory agencies (Huang et al., 2011). Since the SERCaMP reporter reflects the exodosis phenomenon (Trychta et al., 2018a), compounds identified in the screen have the potential to prevent exodosis by different mechanisms such as stabilizing ER calcium or augmenting ERS retrieval.
1. Henderson, M.J., Wires, E.S., Trychta, K.A., Richie, C.T., and Harvey, B.K. (2014). SERCaMP: a carboxy-terminal protein modification that enables monitoring of ER calcium homeostasis. Mol Biol Cell 25, 2828-2839.
2. Huang, R., Southall, N., Wang, Y., Yasgar, A., Shinn, P., Jadhav, A., Nguyen, D.T., and Austin, C.P. (2011). The NCGC pharmaceutical collection: a comprehensive resource of clinically approved drugs enabling repurposing and chemical genomics. Sci Transl Med 3, 80ps16.
3. Trychta, K.A., Back, S., Henderson, M.J., and Harvey, B.K. (2018a). KDEL Receptors Are Differentially Regulated to Maintain the ER Proteome under Calcium Deficiency. Cell Rep 25, 1829-1840 e1826.
SEQUENCE No. (1, 2, 3, etc.); […] (e.g., Cells, Incubation, Reagent, etc.); VALUE and DESCRIPTION.
1; Reagent; 5 uL; 1000 SH-SY5Y cells per wells
3; Compound; 23 nL; Control inhibitor / compound library
5; Reagent; 100 nM; Thapsigargin
7; Reagent; 1 uL; 0.5x coelenterazine
8; Detection; Luminescence; ViewLux imaging system
NOTES (numbers refer to sequence above)
1; SH-SY5Y human neuroblastoma cells stably expressing GLuc-SERCaMP (SH-SY5Y-GLuc-ASARTDL) cells were seeded in 1,536 well white tissue culture treated plates (Corning, Cat# 7464) in DMEM-high glucose-sodium pyruvate (ThermoFisher Scientific, Cat #10569) supplemented with 10% bovine growth serum (Hyclone), 10 U/ml penicillin (Gibco), 10 ug/ml streptomycin (Gibco), and 20 mM HEPES.
2; Assay plates were incubated for 5 hour at 37C in a humidified incubator containing 5% CO2.
3; qHTS libraries (23 nl, final concentrations of 1.53 uM, 7.67 uM, 38.3 uM) or controls (neutral control: DMSO, positive control: dantrolene) were added using a Kalypsis pin-tool Robotic System equipped with 1536 pinheads.
4; Cells were then incubated for 16 hours at 37C, 5% CO2.
5; Thapsigargin was added at 100 nM to deplete ER calcium stores.
6; Cells were incubated for 4 hour (37 °C, 5% CO2)
7; Gaussia luciferase in the medium was measured by adding 1 ul of 0.5x coelenterazine (final concentration 0.07x) prepared in Gaussia Luciferase Glow Assay Buffer (Pierce), without addition of the Cell Lysis Buffer Reagent.
8; Luminescence was measured using a ViewLux […] CCD imaging system (Perkin Elmer) equipped with clear filters. […] The same controls were also used for the calculation of the Z' factor, a measure of assay quality control, as previously described (Zhang et al., 1999). […]
With `C[Se]C[C@H](N)C(=O)O` the “activity change, negative = inhibition” value was -22.8%.
With `C[N+]1(C)CCN(c2ccccc2)CC1` the outcome was “inactive”.
For `C=CCN(C1=NCCN1)c1c(Cl)cccc1Cl`, the “activity change, negative = inhibition” value was -6.66%.
For `Cc1[nH]c2ccc(O)cc2c1CCN`, the outcome was “inactive”.
For `C[C@@H]1O[C@@H](O[C@H]2C[C@@H](O)[C@]3(CO)[C@@H]4C(CC[C@]3(O)C2)[C@@]2(O)CC[C@H]([C@@H]3COC(=O)C3)[C@@]2(C)C[C@H]4O)[C@H](O)[C@H](O)[C@H]1O` (stereo not given in full), the “activity change, negative = inhibition” value was 29.3%.
In the case of `CCCN(CCC)C1Cc2cc(OC)c(OC)cc2C1`, the outcome is reported as “inactive”.
In the case of `CCOC(=O)c1ncn2c1[C@@H]1CCCN1C(=O)c1cc(OC)ccc1-2`, the “activity change, negative = inhibition” value is reported as 5.99%.
With `NC(=O)c1ccc(OCC(O)CN2CC=C(c3ccc(F)cc3)CC2)cc1` (stereo not given) the “activity change, negative = inhibition” value was 44.8%.
In the case of `CN(C(=O)Cc1ccc(Cl)c(Cl)c1)C(CN1CCCC1)c1cccc(OCC(=O)O)c1` (stereo not given), the outcome is reported as “inactive”.
With `O=C1C=CC(=O)C=C1` the “activity change, negative = inhibition” value was -21.7%.
In the case of `C=CCN1CC[C@]23c4c5ccc(O)c4O[C@H]2/C(=N/NC(=O)c2ccccc2)CC[C@@]3(O)[C@H]1C5`, the “activity change, negative = inhibition” value is reported as -8.95%.
In the case of `c1ccc2c(c1)[I+]c1ccccc1-2`, the outcome is reported as “inactive”.
For `CN(N=O)c1ccc(O)c(O)c1`, the “activity change, negative = inhibition” value was -25%.
In the case of `Nc1ccc(CCN2CCN(c3cccc(C(F)(F)F)c3)CC2)cc1`, the “activity change, negative = inhibition” value is reported as -28.7%.
In the case of `CC(C)(C)c1cc(C=C(C#N)C#N)cc(C(C)(C)C)c1O`, the outcome is reported as “inactive”.
For `CC(N)c1cccc(Cl)c1Cl` (stereo not given), the “activity change, negative = inhibition” value was -16.2%.
For `CCN(CCCl)Cc1ccccc1Br`, the “activity change, negative = inhibition” value was -16.5%.
For `NC(Cc1ccc(N(CCCl)CCCl)cc1)C(=O)O` (stereo not given), the “activity change, negative = inhibition” value was 50.6%.
In the case of `C[N+](C)(C)CCOC(=O)CBr`, the outcome is reported as “inactive”.
With `COc1ccc2c(c1)c(CCN1CCOCC1)c(C)n2C(=O)c1cccc(Cl)c1Cl` the “activity change, negative = inhibition” value was -22.4%.
For `C[N+]1(C)CCOC(O)(c2ccc(-c3ccc(C4(O)C[N+](C)(C)CCO4)cc3)cc2)C1` (stereo not given), the outcome was “inactive”.
For `CC12NC(Cc3ccccc31)c1ccccc12` (stereo not given), the “activity change, negative = inhibition” value was 6.13%.
For `Cc1c2ccncc2c(C)c2c1[nH]c1ccccc12`, the “activity change, negative = inhibition” value was -28%.
With `COc1ccc(OC)c(C(O)C(C)N)c1` (stereo not given) the “activity change, negative = inhibition” value was -21.6%.
With `COc1ccc(CNC(=O)/C=C/c2ccc3[nH]cc(CCN(C)C)c3c2)cc1` the “activity change, negative = inhibition” value was -20.9%.
For `O=C1OC2(c3cc(Br)c(O)cc3Oc3c2cc(Br)c(O)[c]3[Hg])c2ccccc21` (stereo not given), the “activity change, negative = inhibition” value was -27.4% [at 13 µM].
For `CCCn1c(=O)c2[nH]c(C3CCCC3)nc2n(CCCOC(=O)c2ccc(S(=O)(=O)F)cc2)c1=O`, the “activity change, negative = inhibition” value was 20.9%.
For `CP(=O)(O)C1=CCNCC1`, the “activity change, negative = inhibition” value was 18%.
In the case of `C[C@H](Cc1ccc2c(c1)OC(C(=O)O)(C(=O)O)O2)NC[C@H](O)c1cccc(Cl)c1`, the “activity change, negative = inhibition” value is reported as -22%.
For `NC(C(=O)O)c1cc(=O)[nH]o1` (stereo not given), the outcome was “inactive”.
With `NC(=O)c1cc(N2CC2)c([N+](=O)[O-])cc1[N+](=O)[O-]` the “activity change, negative = inhibition” value was -21%.
With `CCCN1CCc2cc(O)cc3c2[C@H]1Cc1ccc(O)c(O)c1-3` the “activity change, negative = inhibition” value was -22.7%.
With `CN1CCC(c2c[nH]c3ccc(O)cc23)CC1` the “activity change, negative = inhibition” value was -21%.
With `NC(CCCCCP(=O)(O)O)C(=O)O` (stereo not given) the “activity change, negative = inhibition” value was 28%.
With `CC(N)[C@H](O)c1ccc(O)c(O)c1` (stereo not given in full) the “activity change, negative = inhibition” value was -25.7%.
In the case of `CCCN(CCC)CCc1c[nH]c2ccc(C(N)=O)cc12`, the outcome is reported as “inactive”.
For `NCC(CP(=O)(O)O)c1ccc(Cl)cc1` (stereo not given), the outcome was “inactive”.
For `CN1CC[C@@]2(C)c3cc(O)ccc3N(C)C12` (stereo not given in full), the “activity change, negative = inhibition” value was -27.3%.
For `CN1CC[C@@]2(C)c3cc(OC(=O)Nc4ccccc4)ccc3N(C)[C@@H]12`, the “activity change, negative = inhibition” value was -11.6%.
For `C[N+](C)(C)CC#CCOC(=O)Nc1cccc(Cl)c1`, the outcome was “inactive”.
